Reference: PubChem BioAssay (NCATS)
Where “and” joins values, the source holds several entries; their conditions need not be identical. Equal entries are not always repeated.

Assay: High-throughput drug toxicity screening in the BPDCN cell line Cal-1 (AID 1224825)
Settings: Cal-1 BPDCN cell viability, qHTS; at 45.8 µM (top of the series) unless noted
Excerpt: Blastic plasmacytoid dendritic cell neoplasm (BPDCN) is a rare, aggressive and largely incurable hematologic malignancy originating from plasmacytoid dendritic cells (pDCs). Although an initial response to chemotherapy is common, BPDCN prognosis is extremely poor and most patients relapse with drug-resistant disease leading to a median overall survival of ~1 year after diagnosis. To explore novel potential therapeutic strategies in BPDCN, we performed a high-throughput drug toxicity screening in BPDCN cell liens, using of a library of 1,912 small molecules, enriched for compounds that are either approved or in early stages of development for cancer therapy.
A total of 500 exponentially growing Cal-1 cells were seeded per well in 5 uL of media (RPMI + Glutamine, without phenol red plus10% FBS and 1X Pen/Strep) into 1536-well solid white high base tissue culture treated Greiner One Bio Plates (789173-F), using a multidrop combi dispenser and a small sterile cassette. Compounds and controls totaling 23nL per well (negative control DMSO and positive control 9.2 uM Bortezomib-final) were immediately added to the plates using a 1536 head pin tool from Kalypsys. The plates were then covered with stainless steel gasket lids from Kalypsys and incubated for 48 hours at 37C under 95% relative humidity with 5% CO2. After 48 hours, the plates were removed and allowed to reach room temperature before 3 uL of Cell Titer Glo reagent (Promega) were added using an Aurora Flying Reagent Dispenser Bioraptor. The plates were then spun at 1000 rpms to remove bubbles and incubated for 15 minutes at room temperature before reading on a ViewLux using a luminescent filter with a 10 second exposure. The relative luciferase units were used to calculated percent activity using DMSO as 100% and Bortezomib as 0%.

| SMILES | viability (% of control) |
| --- | --- |
| CCCS(=O)(=O)Nc1ccc(F)c(C(=O)c2c[nH]c3ncc(-c4ccc(Cl)cc4)cc23)c1F | 99.1% |
| COc1ccc(C2=N[C@H](c3ccc(Cl)cc3)[C@H](c3ccc(Cl)cc3)N2C(=O)N2CCNC(=O)C2)c(OC(C)C)c1 | 4.23% |
| CCN(c1ccccc1)c1cc(NC)[n+](C)c(C)n1 | 119% |
| Nc1nc2[nH]cc(CCc3ccc(C(=O)N[C@@H](CCC(=O)O)C(=O)O)cc3)c2c(=O)[nH]1 | 37.4% |
| Oc1ccc(C2CNCCc3c2cc(O)c(O)c3Cl)cc1 (stereo not given) | 66.9% |
| CCCCCCCc1ccc(CCc2cccc(O)c2C(=O)O)cc1 | 66.1% |
| NS(=O)(=O)c1cc2c(cc1Cl)NC=NS2(=O)=O | 26.7% |
| COc1ccc(-c2ccc3c(N4CCOC[C@H]4C)nc(N4CCOC[C@H]4C)nc3n2)cc1CO | 22% |
| O=C(Nc1ccc(F)c(C(F)(F)F)c1)Nc1nnc(-c2ccncc2)s1 | 101% |
| O=c1ncn2nc(Sc3ccc(F)cc3F)ccc2c1-c1c(Cl)cccc1Cl | 45.3% |
| Cc1ccnc(NS(=O)(=O)c2ccc(NC(=O)Nc3ccc(S(=O)(=O)Nc4nccc(C)n4)cc3)cc2)n1 | 24.4% |
| CNC(=O)c1ccc(C)c(-n2c(C)cc(OCc3ccc(F)cc3F)c(Br)c2=O)c1 | 94.3% |
| O=C1CCC(N2C(=O)c3ccccc3C2=O)C(=O)N1 (stereo not given) | 95.9% |
| CC(C=CC1=C(C)CCCC1(C)C)=CC=CC(C)=CC(=O)O | 39.4% and 7.95% |
| C#Cc1cccc(Nc2ncnc3cc(OCCOC)c(OCCOC)cc23)c1 | 10.9% |
| Cc1oncc1C(=O)Nc1ccc(C(F)(F)F)cc1 | 63.8% |
| CC1(C)SCCN(S(=O)(=O)c2ccc(OCC#CCO)cc2)[C@@H]1C(=O)NO | 102% |
| Cc1cc(C=c2sc3nc4ccccc4n3c2=O)c(C)n1-c1ccccc1 | 103% |
| COc1ccccc1-c1cccc(-c2c(O)c3cc(C#N)c(Cl)cc3[nH]c2=O)c1 | 99.8% [at 92.2 µM] |
| NC(=O)c1ccc(I)c([N+](=O)[O-])c1 | 40.1% |

| SMILES | viability (% of control) |
| --- | --- |
| C1COC(NC(C2CC2)C2CC2)=N1 | 53.6% |
| O=C1CCCC2=C1C(c1[nH]ncc1Cl)N=C(Nc1nc3ccccc3o1)N2 (stereo not given) | 82.3% |
| NCCc1ccc(O)c(O)c1 | 25% |
| CCOC(=O)C1=C[C@]2(CC)CCCN3CCc4c(n1c1ccccc41)[C@@H]32 | 2.19% |
| N=c1nc(N2CCCCC2)cc(N)n1O | 106% |
| COc1cccc2cc(-c3nc(C4CCC(C(=O)O)CC4)n4ncnc(N)c34)[nH]c12 (stereo not given) | 21% |
| NCCCC(N)(C(=O)O)C(F)F (stereo not given) | 47.4% |
| CCC(C)n1ncn(-c2ccc(N3CCN(c4ccc(OC[C@H]5CO[C@](Cn6cncn6)(c6ccc(Cl)cc6Cl)O5)cc4)CC3)cc2)c1=O (stereo not given in full) | 93.9% |
| CCC(C)N(C)C(=O)c1cc2ccccc2c(-c2ccccc2Cl)n1 (stereo not given) | 94.3% |
| N[C@@H]1CONC1=O | 97.9% |
| Cn1cnc2c(F)c(Nc3ccc(Br)cc3Cl)c(C(=O)NOCCO)cc21 | 23.1% |
| NC(=O)c1ccc(-c2nc(-c3ccc4c(c3)OCO4)c(-c3ccccn3)[nH]2)cc1 | 113% |
| CNCc1ccc(-c2[nH]c3cc(F)cc4c3c2CCNC4=O)cc1 | 15.1% |
| CC(C)(C)OC(=O)CN(Cc1ccc(Cl)cc1)Cc1ccc([N+](=O)[O-])s1 | 30.5% |
| CN[C@@H](C)C(=O)N[C@H]1CCCC[C@H]2CC[C@@H](C(=O)N[C@@H](c3ccccc3)c3cn(CCCCc4ccc(CCCCn5cc([C@@H](NC(=O)[C@@H]6CC[C@@H]7CCCC[C@H](NC(=O)[C@H](C)NC)C(=O)N76)c6ccccc6)nn5)cc4)nn3)N2C1=O | 1.94% |
| Cc1[nH]c(=O)c(C#N)cc1-c1ccncc1 | 23% |
| CCCCNc1cc(C(=O)O)cc(S(N)(=O)=O)c1Oc1ccccc1 | 113% |
| CCCS(=O)(=O)Nc1ccc(F)c(C(=O)c2c[nH]c3ncc(Cl)cc23)c1F | 17.1% |
| CCOc1ccn(-c2ccc(F)cc2)c(=O)c1C(=O)Nc1ccc(Oc2ccnc(N)c2Cl)c(F)c1 | 23.7% |
| CN1CCN(CCCN2c3ccccc3Sc3ccc(C(F)(F)F)cc32)CC1 | 77.3% |
